Test results published in article PMC7862700, “An all-to-all approach to the identification of sequence-specific readers for epigenetic DNA modifications on cytosine”.

What was measured:
Assay in all cases: DAPPL (digital affinity profiling via proximity ligation, sequencing); 10 mM Tris-HCl pH 7.5, 50 mM NaCl, 1 mM DTT, 4% glycerol, room temperature, 30 min; GST-TFs on glutathione beads, 16-mer random dsDNA library, 0.1% formaldehyde crosslink after washing; high values mean tight binding
ETV5 = ETV5 (Homo sapiens, UniProt P41161 1-510); details: protein: recombinant; tags: N-terminal GST; dsDNA, one strand shown
How it was run: (§1)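 GST fusions of human transcription factors were expressed in yeast and captured with glutathione beads. Once given DNA barcodes and pooled alongside a tag-only sample, they were incubated for 30 min at room temperature with 200 nmole of a random double-stranded 16-mer DNA library in Tris/NaCl/DTT/glycerol buffer, then washed, crosslinked (0.1% formaldehyde), proximity-ligated, PCR-amplified and sequenced on an Illumina NextSeq500. The binding signal of each hexamer is its read frequency for a factor divided by its frequency for the tag-only sample.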

HSF1 = HSF1 (Homo sapiens, UniProt Q00613 1-529); details: protein: recombinant; tags: N-terminal GST; chain copies: 3; dsDNA, one strand shown
How it was run: as §1

SPIC = target: T1, SPIC (Homo sapiens, UniProt Q8N5J4 1-248); details: protein: recombinant; tags: N-terminal GST; dsDNA, one strand shown
T1 sequence: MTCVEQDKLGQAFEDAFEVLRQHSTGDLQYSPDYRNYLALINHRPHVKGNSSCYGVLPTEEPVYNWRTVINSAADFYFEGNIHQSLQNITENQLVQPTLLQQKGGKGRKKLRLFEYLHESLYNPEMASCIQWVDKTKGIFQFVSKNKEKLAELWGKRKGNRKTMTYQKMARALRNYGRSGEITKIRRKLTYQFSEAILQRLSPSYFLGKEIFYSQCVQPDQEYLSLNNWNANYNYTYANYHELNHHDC
How it was run: as §1

ELF4 = ELF4 (Homo sapiens, UniProt Q99607 1-663); details: protein: recombinant; tags: N-terminal GST; dsDNA, one strand shown
How it was run: as §1

ETV2 = target: T2, ETV2 (Homo sapiens, UniProt O00321 1-342); details: protein: recombinant; tags: N-terminal GST; dsDNA, one strand shown
T2 sequence: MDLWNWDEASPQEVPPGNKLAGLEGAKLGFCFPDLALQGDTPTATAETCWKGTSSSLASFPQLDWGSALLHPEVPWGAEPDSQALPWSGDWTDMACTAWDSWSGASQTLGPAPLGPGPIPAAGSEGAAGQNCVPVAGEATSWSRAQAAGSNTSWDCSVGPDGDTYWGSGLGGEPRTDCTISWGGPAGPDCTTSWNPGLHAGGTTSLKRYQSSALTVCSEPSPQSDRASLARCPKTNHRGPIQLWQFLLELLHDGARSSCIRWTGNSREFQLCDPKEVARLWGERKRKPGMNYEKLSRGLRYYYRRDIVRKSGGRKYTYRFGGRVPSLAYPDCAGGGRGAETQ
How it was run: as §1

ELF3 = target: T3, ELF3 (Homo sapiens, UniProt P78545 1-371); details: protein: recombinant; tags: N-terminal GST; dsDNA, one strand shown
T3 sequence: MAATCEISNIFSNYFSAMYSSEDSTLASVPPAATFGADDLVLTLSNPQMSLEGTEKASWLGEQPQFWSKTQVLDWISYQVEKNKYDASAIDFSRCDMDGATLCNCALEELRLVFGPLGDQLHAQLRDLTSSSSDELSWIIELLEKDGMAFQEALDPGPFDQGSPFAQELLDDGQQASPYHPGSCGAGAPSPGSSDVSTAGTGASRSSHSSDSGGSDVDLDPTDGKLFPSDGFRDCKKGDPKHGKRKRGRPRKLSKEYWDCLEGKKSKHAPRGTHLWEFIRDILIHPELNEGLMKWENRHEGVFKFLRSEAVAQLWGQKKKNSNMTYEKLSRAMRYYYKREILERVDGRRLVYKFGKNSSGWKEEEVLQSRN
How it was run: as §1

CRX = CRX (Homo sapiens, UniProt O43186 1-299); details: protein: recombinant; tags: N-terminal GST; dsDNA, one strand shown
How it was run: as §1

ERF = target: T4, ERF (Homo sapiens, UniProt P50548 1-548); details: protein: recombinant; tags: N-terminal GST; dsDNA, one strand shown
T4 sequence: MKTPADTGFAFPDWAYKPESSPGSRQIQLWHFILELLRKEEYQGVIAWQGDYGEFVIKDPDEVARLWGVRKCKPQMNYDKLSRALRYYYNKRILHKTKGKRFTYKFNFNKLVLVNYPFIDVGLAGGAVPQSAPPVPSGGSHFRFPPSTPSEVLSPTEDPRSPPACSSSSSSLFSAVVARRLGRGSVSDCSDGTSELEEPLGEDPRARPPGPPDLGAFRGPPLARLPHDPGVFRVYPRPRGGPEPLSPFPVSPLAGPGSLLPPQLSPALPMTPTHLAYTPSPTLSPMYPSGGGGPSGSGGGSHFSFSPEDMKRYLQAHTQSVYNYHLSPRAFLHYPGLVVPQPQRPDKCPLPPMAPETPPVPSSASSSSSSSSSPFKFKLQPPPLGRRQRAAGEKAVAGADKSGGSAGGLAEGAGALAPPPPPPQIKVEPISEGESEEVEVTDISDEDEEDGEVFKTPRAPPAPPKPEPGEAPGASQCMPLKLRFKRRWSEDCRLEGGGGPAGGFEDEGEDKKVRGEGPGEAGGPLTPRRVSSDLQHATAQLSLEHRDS
How it was run: as §1

ETV3L = target: T5, ETV3L (Homo sapiens, UniProt Q6ZN32 1-361); details: protein: recombinant; tags: N-terminal GST; dsDNA, one strand shown
T5 sequence: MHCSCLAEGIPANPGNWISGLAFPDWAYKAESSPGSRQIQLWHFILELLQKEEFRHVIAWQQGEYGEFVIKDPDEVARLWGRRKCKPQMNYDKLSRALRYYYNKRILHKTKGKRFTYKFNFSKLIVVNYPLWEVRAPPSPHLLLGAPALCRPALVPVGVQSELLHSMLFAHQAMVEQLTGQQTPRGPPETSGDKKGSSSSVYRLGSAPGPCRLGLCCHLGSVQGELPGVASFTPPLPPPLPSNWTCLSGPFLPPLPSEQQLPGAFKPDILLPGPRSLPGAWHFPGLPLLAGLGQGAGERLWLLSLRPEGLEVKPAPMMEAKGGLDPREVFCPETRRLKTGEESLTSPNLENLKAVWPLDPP
How it was run: as §1

ETS2 = target: T6, ETS2 (Homo sapiens, UniProt P15036 1-469); details: protein: recombinant; tags: N-terminal GST; dsDNA, one strand shown
T6 sequence: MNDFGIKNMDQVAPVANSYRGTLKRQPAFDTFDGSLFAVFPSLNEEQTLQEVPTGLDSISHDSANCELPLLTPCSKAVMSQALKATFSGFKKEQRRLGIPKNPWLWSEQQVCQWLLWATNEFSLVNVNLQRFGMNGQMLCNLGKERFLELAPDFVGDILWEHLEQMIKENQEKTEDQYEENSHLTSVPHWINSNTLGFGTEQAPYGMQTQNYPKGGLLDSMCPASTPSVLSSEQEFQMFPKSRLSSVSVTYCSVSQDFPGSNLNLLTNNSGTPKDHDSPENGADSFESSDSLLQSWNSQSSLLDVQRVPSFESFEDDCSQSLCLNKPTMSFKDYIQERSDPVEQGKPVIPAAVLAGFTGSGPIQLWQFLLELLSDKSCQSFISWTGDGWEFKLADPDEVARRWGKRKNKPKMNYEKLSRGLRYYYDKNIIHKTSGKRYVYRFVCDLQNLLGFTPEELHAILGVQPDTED
How it was run: as §1

ETV7 = target: T7, ETV7 (Homo sapiens, UniProt Q9Y603 1-341); details: protein: recombinant; tags: N-terminal GST; dsDNA, one strand shown
T7 sequence: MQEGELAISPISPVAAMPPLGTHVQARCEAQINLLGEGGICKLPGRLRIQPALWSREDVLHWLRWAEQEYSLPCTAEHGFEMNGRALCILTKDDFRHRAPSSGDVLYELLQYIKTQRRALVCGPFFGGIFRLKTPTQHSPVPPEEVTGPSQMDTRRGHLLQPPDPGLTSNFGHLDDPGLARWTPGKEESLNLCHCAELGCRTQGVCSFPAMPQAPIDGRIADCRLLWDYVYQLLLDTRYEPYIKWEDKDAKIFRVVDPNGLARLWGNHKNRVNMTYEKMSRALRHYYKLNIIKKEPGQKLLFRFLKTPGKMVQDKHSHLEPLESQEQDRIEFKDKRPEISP
How it was run: as §1

ELF5 = target: T8, ELF5 (Homo sapiens, UniProt Q9UKW6-2 1-255); details: protein: recombinant; tags: N-terminal GST; dsDNA, one strand shown
T8 sequence: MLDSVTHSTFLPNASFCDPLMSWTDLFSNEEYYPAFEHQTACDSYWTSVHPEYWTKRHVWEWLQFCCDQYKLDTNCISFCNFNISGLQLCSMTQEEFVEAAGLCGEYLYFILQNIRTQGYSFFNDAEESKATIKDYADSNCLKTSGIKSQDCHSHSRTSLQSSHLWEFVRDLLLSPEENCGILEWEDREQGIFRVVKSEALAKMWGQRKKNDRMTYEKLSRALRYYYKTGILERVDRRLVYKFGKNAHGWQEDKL
How it was run: as §1

ETV3 = target: T9, ETV3 (Homo sapiens, UniProt P41162-2 1-143); details: protein: recombinant; tags: N-terminal GST; dsDNA, one strand shown
T9 sequence: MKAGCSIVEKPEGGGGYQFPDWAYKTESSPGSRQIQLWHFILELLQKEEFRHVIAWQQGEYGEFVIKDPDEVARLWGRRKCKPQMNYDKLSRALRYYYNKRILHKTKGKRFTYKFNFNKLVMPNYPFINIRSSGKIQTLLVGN
How it was run: as §1

ETV6 = ETV6 (Homo sapiens, UniProt P41212 1-452); details: protein: recombinant; tags: N-terminal GST; dsDNA, one strand shown
How it was run: as §1

FEV = target: T10, FEV (Homo sapiens, UniProt Q99581 1-238); details: protein: recombinant; tags: N-terminal GST; dsDNA, one strand shown
T10 sequence: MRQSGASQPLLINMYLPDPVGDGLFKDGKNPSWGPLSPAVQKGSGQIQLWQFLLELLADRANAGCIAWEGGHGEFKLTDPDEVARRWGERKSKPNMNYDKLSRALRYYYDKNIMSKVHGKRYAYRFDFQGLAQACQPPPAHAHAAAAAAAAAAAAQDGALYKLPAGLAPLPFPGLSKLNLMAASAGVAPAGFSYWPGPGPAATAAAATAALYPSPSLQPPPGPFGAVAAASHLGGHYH
How it was run: as §1

ETV1 = ETV1 (Homo sapiens, UniProt P50549 1-477); details: protein: recombinant; tags: N-terminal GST; dsDNA, one strand shown
How it was run: as §1

SPDEF = target: T11, SPDEF (Homo sapiens, UniProt O95238 1-335); details: protein: recombinant; tags: N-terminal GST; dsDNA, one strand shown
T11 sequence: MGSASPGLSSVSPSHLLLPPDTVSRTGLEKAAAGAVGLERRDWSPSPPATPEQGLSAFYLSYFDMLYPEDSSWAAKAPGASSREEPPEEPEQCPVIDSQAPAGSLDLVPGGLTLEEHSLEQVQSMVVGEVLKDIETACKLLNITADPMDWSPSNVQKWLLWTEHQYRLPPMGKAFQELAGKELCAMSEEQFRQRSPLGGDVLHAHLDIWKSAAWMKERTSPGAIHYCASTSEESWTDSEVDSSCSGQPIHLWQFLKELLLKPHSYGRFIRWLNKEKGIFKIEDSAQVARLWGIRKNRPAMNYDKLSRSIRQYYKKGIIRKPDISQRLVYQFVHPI
How it was run: as §1

Sequence of ELF4 (Q99607 whole entry): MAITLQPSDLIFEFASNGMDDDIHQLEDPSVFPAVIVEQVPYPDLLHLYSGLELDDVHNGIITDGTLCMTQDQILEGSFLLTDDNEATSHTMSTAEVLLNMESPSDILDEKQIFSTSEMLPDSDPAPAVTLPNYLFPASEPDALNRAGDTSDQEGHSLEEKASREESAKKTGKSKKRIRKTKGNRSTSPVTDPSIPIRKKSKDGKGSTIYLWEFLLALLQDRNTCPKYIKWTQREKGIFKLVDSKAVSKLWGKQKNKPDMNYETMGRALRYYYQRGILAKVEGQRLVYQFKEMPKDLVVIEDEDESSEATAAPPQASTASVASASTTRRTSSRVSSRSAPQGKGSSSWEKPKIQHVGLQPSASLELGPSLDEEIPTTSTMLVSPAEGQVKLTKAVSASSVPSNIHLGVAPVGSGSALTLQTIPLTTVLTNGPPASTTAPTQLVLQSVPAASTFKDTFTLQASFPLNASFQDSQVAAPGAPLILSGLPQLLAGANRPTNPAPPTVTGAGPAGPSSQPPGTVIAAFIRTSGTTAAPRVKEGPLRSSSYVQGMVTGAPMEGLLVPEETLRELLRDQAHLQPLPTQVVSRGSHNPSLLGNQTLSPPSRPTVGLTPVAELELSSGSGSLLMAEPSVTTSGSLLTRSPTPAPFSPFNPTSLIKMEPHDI
Sequence of ETV5 (P41161 whole entry, the tested form may be a part): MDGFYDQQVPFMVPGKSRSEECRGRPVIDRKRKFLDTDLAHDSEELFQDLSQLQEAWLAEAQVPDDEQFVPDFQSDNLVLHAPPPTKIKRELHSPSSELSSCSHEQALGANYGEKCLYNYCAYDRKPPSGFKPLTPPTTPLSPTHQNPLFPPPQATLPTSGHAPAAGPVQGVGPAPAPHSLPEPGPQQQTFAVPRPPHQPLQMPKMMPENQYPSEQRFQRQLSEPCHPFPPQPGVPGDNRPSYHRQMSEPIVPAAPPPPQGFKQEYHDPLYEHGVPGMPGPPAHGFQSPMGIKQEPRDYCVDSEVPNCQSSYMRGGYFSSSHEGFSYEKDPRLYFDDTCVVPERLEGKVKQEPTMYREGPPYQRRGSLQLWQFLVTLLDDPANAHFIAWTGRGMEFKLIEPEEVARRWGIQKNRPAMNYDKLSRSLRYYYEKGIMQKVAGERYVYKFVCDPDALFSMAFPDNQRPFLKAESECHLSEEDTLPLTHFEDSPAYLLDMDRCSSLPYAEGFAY
Sequence of ETV6 (P41212 whole entry): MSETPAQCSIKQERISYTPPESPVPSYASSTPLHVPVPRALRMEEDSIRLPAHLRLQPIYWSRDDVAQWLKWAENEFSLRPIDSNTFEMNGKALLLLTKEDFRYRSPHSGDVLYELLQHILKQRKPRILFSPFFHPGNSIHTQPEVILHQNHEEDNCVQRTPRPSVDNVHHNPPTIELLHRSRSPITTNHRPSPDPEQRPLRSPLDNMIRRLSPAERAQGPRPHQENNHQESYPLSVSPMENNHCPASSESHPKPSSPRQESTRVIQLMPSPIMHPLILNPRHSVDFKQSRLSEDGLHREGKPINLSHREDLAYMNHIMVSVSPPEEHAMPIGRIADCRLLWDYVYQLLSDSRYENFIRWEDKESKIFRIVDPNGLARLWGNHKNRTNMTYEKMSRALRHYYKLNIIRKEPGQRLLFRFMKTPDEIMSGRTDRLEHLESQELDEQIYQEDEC
Sequence of CRX (O43186 whole entry): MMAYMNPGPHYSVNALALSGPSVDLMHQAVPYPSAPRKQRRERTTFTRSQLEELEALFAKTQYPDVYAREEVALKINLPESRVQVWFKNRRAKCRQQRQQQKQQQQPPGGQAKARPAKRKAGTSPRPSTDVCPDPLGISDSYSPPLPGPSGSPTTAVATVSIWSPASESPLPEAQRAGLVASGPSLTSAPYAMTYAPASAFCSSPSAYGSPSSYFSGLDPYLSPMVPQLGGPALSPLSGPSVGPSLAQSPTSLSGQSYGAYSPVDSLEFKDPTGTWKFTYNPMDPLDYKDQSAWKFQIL
Sequence of HSF1 (Q00613 whole entry): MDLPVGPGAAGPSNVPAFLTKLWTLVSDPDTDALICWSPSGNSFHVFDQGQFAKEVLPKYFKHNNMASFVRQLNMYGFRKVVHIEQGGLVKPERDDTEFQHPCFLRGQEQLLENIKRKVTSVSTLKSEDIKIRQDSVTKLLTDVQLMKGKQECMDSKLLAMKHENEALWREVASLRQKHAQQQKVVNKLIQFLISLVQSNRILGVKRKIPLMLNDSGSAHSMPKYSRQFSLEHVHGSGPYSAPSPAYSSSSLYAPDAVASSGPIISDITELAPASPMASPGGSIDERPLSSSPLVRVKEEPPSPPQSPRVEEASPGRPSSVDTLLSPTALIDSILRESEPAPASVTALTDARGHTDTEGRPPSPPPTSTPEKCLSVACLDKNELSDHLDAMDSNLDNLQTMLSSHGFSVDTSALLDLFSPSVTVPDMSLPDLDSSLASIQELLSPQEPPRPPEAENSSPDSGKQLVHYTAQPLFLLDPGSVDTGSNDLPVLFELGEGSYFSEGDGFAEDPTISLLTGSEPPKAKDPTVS
Sequence of ETV1 (P50549 whole entry): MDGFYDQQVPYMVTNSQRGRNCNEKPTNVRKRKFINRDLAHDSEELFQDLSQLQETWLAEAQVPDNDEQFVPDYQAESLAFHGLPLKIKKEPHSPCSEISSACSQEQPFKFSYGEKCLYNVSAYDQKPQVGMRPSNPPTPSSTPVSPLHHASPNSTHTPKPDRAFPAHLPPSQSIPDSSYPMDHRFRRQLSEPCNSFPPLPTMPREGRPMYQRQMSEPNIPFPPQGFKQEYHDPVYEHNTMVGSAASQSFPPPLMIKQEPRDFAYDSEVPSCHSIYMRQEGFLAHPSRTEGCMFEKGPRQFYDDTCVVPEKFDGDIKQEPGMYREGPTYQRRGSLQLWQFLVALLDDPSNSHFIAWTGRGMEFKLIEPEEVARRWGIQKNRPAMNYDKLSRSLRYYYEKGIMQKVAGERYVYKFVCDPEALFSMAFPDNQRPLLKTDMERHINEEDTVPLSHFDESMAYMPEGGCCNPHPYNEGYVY

Sequence | binding signal (ETV5) | binding signal (HSF1) | binding signal (SPIC) | binding signal (ELF4) | binding signal (ETV2) | binding signal (ELF3) | binding signal (CRX) | binding signal (ERF) | binding signal (ETV3L) | binding signal (ETS2) | binding signal (ETV7) | binding signal (ELF5) | binding signal (ETV3) | binding signal (ETV6) | binding signal (FEV) | binding signal (ETV1) | binding signal (SPDEF)
TCTAGG | 1.05 fold enrichment (6-mer frequency, TF over GST control) | 1.7 fold enrichment (6-mer frequency, TF over GST control) | 1.24 fold enrichment (6-mer frequency, TF over GST control) | 1.13 fold enrichment (6-mer frequency, TF over GST control) | 1.11 fold enrichment (6-mer frequency, TF over GST control) | 1.07 fold enrichment (6-mer frequency, TF over GST control) | 1.27 fold enrichment (6-mer frequency, TF over GST control) | 1.03 fold enrichment (6-mer frequency, TF over GST control) | 1.08 fold enrichment (6-mer frequency, TF over GST control) | 1.02 fold enrichment (6-mer frequency, TF over GST control) | 1.16 fold enrichment (6-mer frequency, TF over GST control) | 1.07 fold enrichment (6-mer frequency, TF over GST control) | 1.12 fold enrichment (6-mer frequency, TF over GST control) | 1.02 fold enrichment (6-mer frequency, TF over GST control) |  |  | 
ATACCA | 1.01 fold enrichment (6-mer frequency, TF over GST control) | 1.03 fold enrichment (6-mer frequency, TF over GST control) | 1.03 fold enrichment (6-mer frequency, TF over GST control) | 1.09 fold enrichment (6-mer frequency, TF over GST control) | 1.08 fold enrichment (6-mer frequency, TF over GST control) |  | 1.04 fold enrichment (6-mer frequency, TF over GST control) | 1.06 fold enrichment (6-mer frequency, TF over GST control) | 1.08 fold enrichment (6-mer frequency, TF over GST control) | 1.06 fold enrichment (6-mer frequency, TF over GST control) | 1.02 fold enrichment (6-mer frequency, TF over GST control) | 1.03 fold enrichment (6-mer frequency, TF over GST control) |  | 1.01 fold enrichment (6-mer frequency, TF over GST control) | 1.08 fold enrichment (6-mer frequency, TF over GST control) | 1.05 fold enrichment (6-mer frequency, TF over GST control) | 1 fold enrichment (6-mer frequency, TF over GST control)
